# Screening results deposited in PubChem BioAssay by National Center for Advancing Translational Sciences (NCATS).
# In the library only some 21% were active in any assay of this set; here they are far more common.
# CHX counter – counter-screen hit for Shiga toxin inhibitors, cycloheximide; AID 2314; actives 12% (n = 300,000); cell reporter, cycloheximide protein synthesis inhibition counterscreen; max response, %; in the data active means max response mostly above about 13%, no sharp cut-off; inactive means mostly below about 14%; further: read at 38.3 µM for the half of the compounds with a filed dose; 0% is about no effect
# Pf growth 48h – inhibits P. falciparum growth in the first generation, 48 h. P. falciparum luciferase growth in erythrocytes, 48 h. Potency, µM (doses to about 28.7 µM), inactives show at the top dose activity change, negative = inhibition, hits mostly inhibitors. actives 5.9% (n = 310,000); further: potency means the concentration at half of the fitted maximal effect; on the % scale 0 is the no-effect control and ±100 the full control effect
#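 Compounds are pin-transferred into medium, infected erythrocytes (2% hematocrit, 0.1% parasitemia final) are added, and plates sit one parasite generation at 37 C in 5% CO2. Detection reagent is then added and luminescence measured.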
# Shiga toxin inh – inhibitors of Shiga toxin in Vero cells. Vero cells, Shiga toxin protein synthesis inhibition reporter. inhibition, % at 38.7 µM. actives 9.2% (n = 290,000); in the data active means inhibition mostly above about 28%, no sharp cut-off; inactive means mostly below about 43%; further: 0% is about no effect
# Pf growth 96h – P. falciparum growth inhibition at 96 hours; P. falciparum luciferase reporter growth, 96 h; Potency, µM (top dose mostly 28.7 µM), without a hit: top-dose activity change, negative = inhibition, usual class: inhibitors; actives 6.9% (n = 320,000); AID 504834; further: potency means the concentration at half of the fitted maximal effect; on the % scale 0 is the no-effect control and ±100 the full control effect
#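 Erythrocytes infected with luciferase-expressing P. falciparum were dispensed at 2% hematocrit and 0.05% parasitemia (final), then incubated with compounds 96 hours at 37 C in 5% CO2. Luminescence after detection reagent addition reported growth.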
# Numbers without * were called inactive; i = inactive; ? = inconclusive; · = no result shown; [ ] = dose if it differs, or a comment. Unless noted, the call rests on the fitted dose curve; in most records, active means well fitted inhibition curve with a large enough effect; inconclusive means small, poorly fitted or top-dose-only effect, or another doubt; inactive means no such curve, though single readings can be large or run the other way.
SMILES,CHX counter,Pf growth 48h,Shiga toxin inh,Pf growth 96h
CCc1ccc(CNCc2cccs2)cc1,28.9*,30.6%,54.7*,21.6%
COc1ccc2c(c1)OC[C@H]1[C@H]2N2C(=O)CN(Cc3ccc(Cl)cc3)C(=O)[C@@]2(C)[C@H]1c1ccccc1,·,2.94µM*,·,?
Cn1cc(C(=O)N/N=C/c2ccc(Br)c([N+](=O)[O-])c2)c2ccccc21,1.2,?,7.5,?
Cc1cccc(-c2nc3c(c(SCC(=O)N4CCOCC4)n2)COC(C)(C)C3)c1,-3.9,?,-1.2,11.7µM*
Oc1ccc2ccc3[nH]cnc3c2c1,52.9*,?,74.1*,39.8%
OC1(CNCc2ccccc2)C2CC3CC(C2)CC1C3 (stereo not drawn),5.5,-19.0%,-4.2,?
CS(=O)(=O)N(Cc1ccc(C(=O)NCc2ccco2)cc1)c1ccccc1,-0.4,?,8.3,8.7%
CC(C)NC(=O)c1ccccc1NC(=O)C1CCCO1 (stereo not drawn),-2.5,·,-5.5,-12.3%
Cc1cc(C(=O)Nc2ccc(C#N)cc2)on1,8.2,36.3%,5.0,14.0%
Cc1ccc(OCCC(=O)OCC(=O)Nc2ccccc2)cc1,1.7,2.0%,3.2,6.5%
CSc1nc(Sc2ccc(Cl)cc2)c2ccccc2n1,0.6,2.62µM*,-10.9,4.65µM*
Cn1/c(=N/N=C/c2ccc(N3CCOCC3)cc2)sc2ccccc21,36.9*,40.9%,71.4*,85.3%
CC(C)(CNC(=O)CC1C(=O)NCCN1Cc1cccc(F)c1F)N1CCOCC1 (stereo not drawn),2.5,30.6%,-3.2,2.5%
Cn1cc([N+](=O)[O-])c(C(=O)Nc2ccc3c(C(F)(F)F)cc(=O)oc3c2)n1,14.9*,89.5%,12.3,0.7%
CCCCc1nc2ccccc2[nH]1,9.0,18.9%,-15.1,14.4%
Cc1c(C(c2ccc(F)cc2)c2c(C)n(C)n(-c3ccccc3)c2=O)c(=O)n(-c2ccccc2)n1C,-2.8,-7.7%,-6.5,?
C=CCn1c(=O)n(C2OC(CO)C(O)C2O)c2nc(N)[nH]c(=O)c21 (stereo not drawn),-4.1,6.4%,16.0,-7.8%
COc1cccc(-c2cc(C(=O)Nn3cnnc3)c3ccccc3n2)c1,-1.6,-3.1%,-16.1,?
COc1cccc(C(=O)N/N=c2\sc3ccccc3n2C)c1,15.4*,42.0%,20.1,54.0%
COc1ccc(C(=O)NCc2csc(-c3cccs3)n2)cc1,1.3,28.2%,13.4,34.0%
Cc1ccc2c(O)c(C)c(=O)[nH]c2n1,-2.8,20.6%,-8.2,32.0%
Cc1ccc2occ(C(=O)c3ccco3)c(=O)c2c1,18.3,28.3%,47.9*,3.6%
Cc1cc(=O)[nH]c(SCC(=O)c2ccc(C(C)C)cc2)n1,33.6*,14.3%,31.9*,4.5%
Cc1ccc(C23CC4CC(CC(C(=O)NC(C(=O)O)C(C)C)(C4)C2)C3)cc1 (stereo not drawn),-0.7,?,-9.4,-157.7%
CN1CCCC(C(=O)c2ccc(-c3ccccc3)cc2)C1 (stereo not drawn),23.1*,?,33.9*,?
SMILES,CHX counter,Pf growth 48h,Shiga toxin inh,Pf growth 96h
COc1ccccc1NC(=O)CCn1cnc2ccccc2c1=O,·,4.9%,·,38.2%
O=C(COC(=O)c1ccc(NC(=O)C2CC=CCC2C(=O)O)cc1)c1ccccc1 (stereo not drawn),35.6*,18.2%,74.5*,-22.8%
CCOCc1c(C(=O)OCC(=O)Nc2ccc(C)c(S(=O)(=O)N(C)C)c2)oc2ccccc12,-1.1,-1.5%,-20.2,14.2%
N#CCC(=O)Nc1ccc(C(=O)NCCC(c2ccccc2)c2ccccc2)cc1,-3.7,?,30.4,?
CN(C)c1ccc(/C=N\NC(=O)c2cccc3cc[nH]c23)cc1,32.4*,54.3%,55.9*,?
N=c1c2c(-c3ccccc3)c(-c3ccccc3)n(Cc3ccccc3)c2ncn1CCCn1ccnc1,-2.6,0.928µM*,-11.4,1.31µM*
COc1ccc(/C=C2\N=C(SC)N(c3ccccc3OC)C2=O)cc1,25.1*,?,32.9,?
Cc1ccc2nc(SCC(=O)N3CCC(C)CC3)nc(=O)n2c1,·,-6.6%,·,?
CN1CCN(C(=O)c2cccc(COc3cc(Cl)ccc3Cl)c2)CC1,48.0*,79.4%,102.6*,·
CCCCCCC1CCC(c2nc(-c3ccncc3)no2)CC1 (stereo not drawn),-3.8,·,-8.5,-14.5%
CC1Sc2ccc(S(=O)(=O)CCC(=O)N(C)Cc3ccccc3)cc2NC1=O (stereo not drawn),-1.1,-1.2%,-2.8,64.6%
CCOC(=O)CSc1nc(C)c2cc(C)c(C)cc2n1,24.6,4.2%,14.3,?
CC/C(C)=N/NC(=S)NCc1ccco1,-2.5,-17.5%,-4.3,-5.1%
COC(=O)CCCC(=O)N1CCCC(CNS(=O)(=O)c2ccc(OC)cc2)C1 (stereo not drawn),-1.3,-10.6%,49.0,43.4%
Cc1ccc(C)c(OCCn2c(CCNC(=O)C3CCCCC3)nc3ccccc32)c1,0.9,·,11.1,·
CCN(CC)CCCNC(=O)c1cc2c(-c3cccc(OC)c3)nn(C)c2s1,-3.4,8.28µM*,6.0,80.1%
CCOc1ccc(C2c3[nH]c4ccccc4c3C[C@H]3C(=O)N(C4CC4)CC(=O)N23)cc1OC (stereo partly drawn),-4.1,8.6%[0.00184 µM],-0.7,?
CC(C)(C)c1cc(N2CCOCC2)n2ncc(-c3ccc(Cl)cc3)c2n1,30.6*,?,24.5,?
Cc1cn(CCC(=O)Nc2ccc(N3CCOCC3)cc2)c2ccccc12,65.6*,7.5%,60.9*,?
Cc1ccc(-c2nc(CS(=O)CC(=O)N3CCN(c4ccc(F)cc4)CC3)c(C)o2)cc1 (stereo not drawn),-3.3,3.9%,-1.5,?
O=S(=O)(Nc1ccncc1)c1cc(Cl)ccc1Cl,-2.5,5.5%,4.9,-11.6%
O=C(NC(NC(=S)Nc1cccc(C(=O)O)c1)C(Cl)(Cl)Cl)OCc1ccccc1 (stereo not drawn),18.6*,-1.8%,29.2,?
O=C(CSCc1ccccc1Cl)Nc1c[nH]c(=O)[nH]c1=O,3.3,22.0%,24.1,6.8%
CCOc1cc(S(=O)(=O)NCc2ccccn2)ccc1Cl,-0.9,-9.6%,11.6,8.28µM*
CCN(CC)S(=O)(=O)c1ccc(C(C)NCC(=O)Nc2ccccc2C(=O)NC2CC2)cc1 (stereo not drawn),·,10.4µM*,·,?
SMILES,CHX counter,Pf growth 48h,Shiga toxin inh,Pf growth 96h
O=C(NC1CCCCC1)C(c1ccccc1F)N(C(=O)c1csnn1)C1CCCC1 (stereo not drawn),3.2,-28.9%,2.3,?
Cc1cccn2c(=O)c(C=C(C#N)C#N)c(N3CCN(c4cccc(Cl)c4)CC3)nc12,-3.2,7.38µM*,-3.2,?
CC(NC(C)c1ccccc1Cl)C(=O)Nc1cccc(S(=O)(=O)N2CCCCC2)c1 (stereo not drawn),·,10.4µM*,·,13.1µM*
O=c1cc(NCc2ccco2)[nH]c(=O)n1-c1ccc(Br)cc1,-1.3,-7.0%,1.2,9.28µM*
CCCCC(CC)C(=O)Nc1cc(C(=O)NCCC)ccc1N1CCC2(CC1)CC(c1cccc(Br)c1)=NO2 (stereo not drawn),·,3.7µM*,·,2.62µM*
CC(=O)N(/N=C/c1cccc(C)c1)c1nc(-c2ccc(Br)cc2)cs1,-2.8,?,11.8,11.7µM*
O=C(Nc1ccc(N2CCN(c3ncccc3C(F)(F)F)CC2)nc1)c1cccs1,9.3,0.37µM*,40.9,2.33µM*
C/C=C/c1ccc(OCCCCOc2ccc(OC)cc2)c(OC)c1,-2.8,-16.1%,-4.5,29.6%
